Laboratory results reported in PubChem BioAssay AID1159580 (chemical genetic matrix, 2015).
“And” between values parts separate entries of the source, which are not always exact repeats. Equal entries are not always repeated. Among all 5,500 compounds or so, about 2,000 (36%) were called active. Another 18% or so got no clear call; they are omitted. No stated cut-off is given here; in the data, active means normalized growth mostly below about 0.91 (no sharp cut-off); inconclusive means no clear call, values can overlap the other calls; inactive means mostly above about 0.92. This is one part of the list.

Assay: chemical genetic growth profiling, strain panel (AID 1159580);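 further: tested at 20 µM; growth read once vehicle control cultures reached saturation at 30 °C; 1 = growth at the plate median or of vehicle wells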
Settings: S. cerevisiae deletion strains, growth OD

Measured: normalized growth

CN(C)CCOC(=O)COc1ccc(Cl)cc1
active: locus YDR137W, strain rgp1, stronger effect = lower value 1.21 [resistant] | locus YDR502C, strain sam2, stronger effect = lower value 1.09 [resistant]
inactive: locus YAL013W, strain DEP1, stronger effect = lower value 1.02 | locus YAL021C, strain ccr4, stronger effect = lower value 0.955 | locus YAL026C, strain drs2, stronger effect = lower value 0.968 | locus YAL030W, strain snc1, stronger effect = lower value 0.973 | locus YAL040C, strain CLN3, stronger effect = lower value 1.06 | locus YBL061C, strain skt5, stronger effect = lower value 0.966 | locus YBR009C, strain hhf1, stronger effect = lower value 0.984 | locus YBR021W, strain FUR4, stronger effect = lower value 0.95 | locus YBR023C, strain chs3, stronger effect = lower value 0.965 | locus YBR171W, strain sec66, stronger effect = lower value 0.969 | locus YBR229C, strain ROT2, stronger effect = lower value 1.01 | locus YBR231C, strain swc5, stronger effect = lower value 0.96 | locus YBR279W, strain paf1, stronger effect = lower value 0.987 | locus YCL011C, strain gbp2, stronger effect = lower value 0.957 | locus YCL016C, strain dcc1, stronger effect = lower value 0.969 | locus YCL029C, strain bik1, stronger effect = lower value 1.04 | locus YCL061C, strain MRC1, stronger effect = lower value 0.969 | locus YCL069W, strain vba3, stronger effect = lower value 0.974 | locus YCR088W, strain abp1, stronger effect = lower value 0.956 | locus YDL005C, strain med2, stronger effect = lower value 0.972 | locus YDL035C, strain GPR1, stronger effect = lower value 1.05 | locus YDL040C, strain nat1, stronger effect = lower value 0.973 | locus YDL074C, strain BRE1, stronger effect = lower value 1.05 | locus YDL101C, strain DUN1, stronger effect = lower value 1.02 | locus YDL134C, strain PPH21, stronger effect = lower value 1.01 | locus YDL185W, strain tfp1, stronger effect = lower value 1.03 | locus YDL192W, strain arf1, stronger effect = lower value 1.04 | locus YDR001C, strain nth1, stronger effect = lower value 0.965 | locus YDR069C, strain doa4, stronger effect = lower value 0.953 | locus YDR101C, strain arx1, stronger effect = lower value 1.03 | locus YDR150W, strain NUM1, stronger effect = lower value 1.03 | locus YDR159W, strain sac3, stronger effect = lower value 0.944 | locus YDR162C, strain NBP2, stronger effect = lower value 1.03 | locus YDR195W, strain ref2 1.02 | locus YDR297W, strain sur2, stronger effect = lower value 0.963 | locus YDR318W, strain mcm21, stronger effect = lower value 1.06 | locus YDR334W, strain swr1, stronger effect = lower value 0.933 | locus YDR335W, strain msn5, stronger effect = lower value 0.969 | locus YDR388W, stronger effect = lower value 1.03 | locus YDR392W, strain spt3, stronger effect = lower value 0.974 | locus YEL003W, strain gim4, stronger effect = lower value 0.957 | locus YEL037C, strain rad23, stronger effect = lower value 0.969 | locus YEL061C, strain CIN8 (second series), stronger effect = lower value 0.972 | locus YEL061C, strain CIN8, stronger effect = lower value 1.02 | locus YER002W, strain NOP16, stronger effect = lower value 0.971 | locus YER015W, strain faa2, stronger effect = lower value 0.972 | locus YER016W, strain bim1, stronger effect = lower value 0.968 | locus YER110C, stronger effect = lower value 1.05 | locus YER111C, strain swi4, stronger effect = lower value 0.98 | locus YER155C, strain BEM2 (second series), stronger effect = lower value 0.962 | locus YER155C, strain BEM2, stronger effect = lower value 1.01 | locus YER167W, strain BCK2, stronger effect = lower value 1.01 | locus YFR010W, strain ubp6, stronger effect = lower value 0.965 | locus YGL078C, strain dbp3, stronger effect = lower value 1.04 | locus YGL086W, strain mad1, stronger effect = lower value 1.06 | locus YGL167C, strain pmr1, stronger effect = lower value 0.968 | locus YGL173C, strain kem1, stronger effect = lower value 0.975 | locus YGL227W, strain vid30, stronger effect = lower value 0.965 | locus YGL240W, strain doc1, stronger effect = lower value 0.967 | locus YGL248W, strain PDE1, stronger effect = lower value 1.01 | locus YGL253W, strain hxk2, stronger effect = lower value 0.968 | locus YGR078C, strain PAC10, stronger effect = lower value 1.05 | locus YGR135W, strain pre9, stronger effect = lower value 1.03 | locus YGR229C, strain SMI1, stronger effect = lower value 1.06 | locus YGR252W, strain gcn5, stronger effect = lower value 1.01 | locus YHR013C, strain ard1, stronger effect = lower value 0.983 | locus YHR027C, strain rpn1, stronger effect = lower value 0.96 | locus YHR030C, strain SLT2, stronger effect = lower value 1.02 and 1.08 | locus YHR079C, strain IRE1 (second series), stronger effect = lower value 1.03 | locus YHR079C, strain IRE1, stronger effect = lower value 1.11 | locus YHR094C, strain hxt1, stronger effect = lower value 1.02 | locus YHR129C, strain ARP1, stronger effect = lower value 1.02 | locus YHR142W, strain chs7, stronger effect = lower value 0.962 | locus YHR200W, strain rpn10, stronger effect = lower value 1.06 | locus YIL066C, strain RNR3, stronger effect = lower value 1.04 | locus YIL073C, strain SPO22, stronger effect = lower value 1.08 | locus YIL125W, strain kgd1, stronger effect = lower value 1.01 | locus YIR030C, strain dcg1, stronger effect = lower value 1.03 | locus YJL092W, strain hpr5, stronger effect = lower value 0.943 | locus YJL095W, strain BCK1 (second series), stronger effect = lower value 0.965 | locus YJL095W, strain BCK1, stronger effect = lower value 1.05 and 1.09 | locus YJL115W, strain asf1, stronger effect = lower value 0.947 | locus YJL129C, strain trk1, stronger effect = lower value 1 | locus YJL134W, strain LCB3, stronger effect = lower value 1.01 | locus YJL154C, strain vps35, stronger effect = lower value 0.971 | locus YJL164C, strain tpk1, stronger effect = lower value 0.97 | locus YJL166W, strain qcr8, stronger effect = lower value 0.981 | locus YJL168C, strain set2, stronger effect = lower value 1.02 | locus YJL187C, strain SWE1 (second series), stronger effect = lower value 1.04 | locus YJL187C, strain SWE1, stronger effect = lower value 0.981 | locus YJR043C, strain POL32, stronger effect = lower value 1.09 | locus YJR066W, strain TOR1, stronger effect = lower value 0.974 | locus YJR075W, strain HOC1, stronger effect = lower value 0.98
